Source: PubChem BioAssay (NCI)
This is part of a sample that, as a whole, favours compounds with a hit. Of some 83,000 tested, about 20% had one in any assay.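 Assay: single dose, 48 h. Readout: percent growth (0 = no net growth; negative = cell death). Active: <10.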 Unmarked numbers belong to inactive results. Activity calls are given as the source filed them.

Tests used:
Assay in all cases: NCI-60 one-dose screen, 48 h (100 = growth as untreated, 0 = no growth, -100 = all killed)
[1] = tested on: HCT-15 colon; details: 10 µM unless noted
[2] = tested on: HT29 colon; details: 10 µM unless noted
[3] = tested on: SNB-75 CNS; details: 10 µM unless noted
[4] = tested on: SNB-19 CNS; details: 10 µM unless noted
[5] = tested on: U251 CNS; details: 10 µM unless noted
[6] = tested on: PC-3 prostate; details: 10 µM unless noted
[7] = tested on: SK-MEL-5 melanoma; details: 10 µM unless noted
[8] = tested on: LOX IMVI melanoma; details: 10 µM unless noted
[9] = tested on: SK-MEL-28 melanoma; details: 10 µM unless noted
[10] = tested on: SK-MEL-2 melanoma; details: 10 µM unless noted
[11] = tested on: EKVX NSCLC; details: 10 µM unless noted
[12] = tested on: SN12C renal; details: 10 µM unless noted
[13] = tested on: UO-31 renal; details: 10 µM unless noted
[14] = tested on: TK-10 renal; details: 10 µM unless noted
[15] = tested on: ACHN renal; details: 10 µM unless noted
[16] = tested on: CAKI-1 renal; details: 10 µM unless noted
[17] = tested on: A498 renal; details: 10 µM
[18] = tested on: HL-60(TB) leukemia; details: 10 µM unless noted
[19] = tested on: CCRF-CEM leukemia; details: 10 µM unless noted
[20] = tested on: UACC-62 melanoma; details: 10 µM unless noted

Structure (SMILES)	growth [1]	growth [2]	growth [3]	growth [4]	growth [5]	growth [6]	growth [7]	growth [8]	growth [9]	growth [10]	growth [11]	growth [12]	growth [13]	growth [14]	growth [15]	growth [16]	growth [17]	growth [18]	growth [19]	growth [20] [%]
COC(=O)[C@@H](C)C[C@H](Cc1ccccc1)NC(=O)c1csc([C@@H](C[C@H](C(C)C)N(C)C(=O)[C@@H](NC(=O)C23CC(NC(C)=O)(C2)C3)C2CC2)OC(C)=O)n1	92%	20.9%	14%	65.3%	33.1%	44.4%	30.5%	31.7%	61.3%	49%	78.8%	51.7%	95.4%	77.1%	96.2%	95.3%	48.3%	-17.2% (active)	9.99% (active)	
CC(C)(C)C(=O)OCOP(=O)(OCOC(=O)C(C)(C)C)C1CCCN(O)C1=O (stereo not given)	7.4% (active)	2.01% (active)	47.6%	2.57% (active)	2.06% (active)	24.2%	-13.5% (active)	17.6%	-23.8% (active)	24.9%	19.7%	2.67% (active)	5.91% (active)	2.8% (active)	8.69% (active)	5.9% (active)	-24.3% (active)	-21% (active)	9.89% (active)	
Cc1cc(N(CCCl)CCCl)ccc1C=Nc1ccc(-c2csc(Cc3ccccc3)n2)cc1	76.1%	88.3%	50.3%	81.1%	62.7%	53%	84.1%		90.5%	109%		49%	30.7%	84.5%	50.8%	25.4%	-45.8% (active)	30.7%	33.9%	48.6
CCCCCCCCCCCCCCCCCC1OC[C@@H](COC(=O)O[C@@H](C(=O)O[C@H]2C[C@@]3(O)[C@@H](OC(=O)c4ccccc4)[C@@H]4[C@]5(OC(C)=O)CO[C@@H]5C[C@H](O)[C@@]4(C)C(=O)[C@H](OC(C)=O)C(=C2C)C3(C)C)[C@@H](NC(=O)c2ccccc2)c2ccccc2)O1 (stereo not given in full)	100%	18.2%	50.2%	62.1%	58%	46.6%	75.7%		59%	82.9%	96.9%	72%	93.5%	108%		89.3%	70.9%	35.8%	59.2%	58.7
COc1ccc(N(CC(=O)NCCC[Te]c2ccccc2)C(=O)CCSC2=C(C)C(=O)c3ccccc3C2=O)cc1	-15.7% (active)	1.86% (active)	13.2%	-12.4% (active)	-42.7% (active)	0.627% (active)	-96.7% (active)	-50.1% (active)	-18.1% (active)	-49.6% (active)	-2.22% (active)	-8.2% (active)	-29.3% (active)	8.99% (active)	-51.4% (active)	-25.5% (active)	-32.2% (active)			
Nc1cc2nc3ccccc3nc2cc1N	88.5%	105%	85.5%	85.6%	77.2%	79.3%	87%	80.8%	129%	107%	84.8%	80.5%	74.2%	110%	99.2%	101%	78.3%	87.5%	94%	
C[C@@H]1C[C@@]2(C)[C@@H](CC[C@@H]3[C@@H]2CC[C@]2(C)C(=O)CC[C@@H]32)CC1=O	103%	91.8%	86.2%	96.7%	101%	97.3%	114%		76.7%		86.5%	103%	96.3%	94%	103%	-30.7% (active)	71.9%	74.6%	83.7%	99.4
CC(C)CCC(=O)O[C@H]1CC[C@H]2[C@@H]3CCC4=CC(=O)CC[C@]4(C)[C@H]3CC[C@]12C	97.4%	106%	82.6%	105%	99.2%	92.8%	96.5%	97.9%	99.8%	115%	73.9%	107%	82.1%	100%	98.5%	88.5%	77.2%	108%	104%	
O=C(O)C1C(C(=O)O)C2(Cl)C(Cl)=C(Cl)C1(Cl)C2(Cl)Cl.[Hg] (stereo not given)	87%	82.2%	86.6%	96.9%	44.7%	76.2%	85.3%	85.2%	96.7%	102%	102%	87.4%	111%	144%	99%	101%	149%	68.9%	71.8%	
COC(=O)CC12CC(NC(=O)c3csc([C@@H](C[C@H](C(C)C)N(C)C(=O)[C@@H](NC(=O)[C@H]4CCCCN4C)C(C)C)OC(C)=O)n3)(C1)C2	11.8%	5.49% (active)	59%	37.8%	17.3%	30.2%	-30.2% (active)		59.4%	51.6%	38.6%	25.4%	55.2%	50.5%	17.2%		5.32% (active)		13.6%	49.7
c1ccc(COc2ccc3[nH]cc(CCN(Cc4ccccc4)Cc4ccccc4)c3c2)cc1	47.2%	83.5%	89.2%	104%	81.6%	57.7%	88.3%	81.8%	104%	93.6%	82.8%	86.3%	60.3%	109%	97.1%	71.8%	105%	91.8%	73.8%	
COC(=O)[C@@H](C)C[C@H](Cc1ccccc1)NC(=O)c1nc([C@@H](C[C@H](C(C)C)N(C)C(=O)[C@@H](NC(=O)[C@H]2CCCCN2C)C(C)C)OC(C)=O)sc1C(C)C	5.69% (active)	1.52% (active)	-0.49% (active)	27.7%	6.19% (active)	21.2%	-57.3% (active)		49.1%	20%	31.2%	10.8%	18.3%	45%	18.4%		-9.92% (active)		7.31% (active)	29.4
CC[C@H](C)[C@H](NC(=O)C12C3C4C1C1C2C3C41NC)C(=O)N(C)[C@H](C[C@@H](OC(C)=O)c1nc(C(=O)N[C@@H](Cc2ccccc2)C[C@H](C)C(=O)OC)cs1)C(C)C (stereo not given in full)	18.4%	2.58% (active)	31.4%	49.6%	11.6%	21.2%	3.34% (active)	15.7%	58.1%	43%	40.7%	36.5%	51.1%	41.9%	40.8%	40.5%	-12.6% (active)	-14.6% (active)	13.2%	
O=[N+]([O-])c1ccc([Se]C2CCCCC2Cl)c([N+](=O)[O-])c1 (stereo not given)	88.3%	60.7%	-39.9% (active)	56.2%	20.4%	58.9%	68.6%		72.6%	66.5%	46%	59.5%	-88.3% (active)	102%		76.7%	29.4%	78.8%	80.9%	72.2
COC(=O)C12CC(NC(=O)c3csc([C@@H](C[C@H](C(C)C)N(C)C(=O)[C@@H](NC(=O)[C@H]4CCCCN4C)C4CC4)OC(C)=O)n3)(C1)C2	14.1%	-8.13% (active)	43.4%	39.6%	11.8%	23.4%	-22.5% (active)	15.7%	60.1%	34.7%	59.8%	37.9%	48.5%	39.2%	33.6%	38.6%	-5.31% (active)	-44% (active)	17.2%	
